Out of some 320,000 compounds screened, about 2,100 (0.66%) were called active. About 53% were inconclusive and are not listed. Calls follow the shape of the dose curve; as a rule, active = well fitted inhibition curve with a large enough effect in the signal ratio, with a control signal flat (not every such curve was filed as active); inconclusive = small, poorly fitted or top-dose-only effect, or effect the other way, or a change in a side signal; inactive = flat fitted curve, though single readings scatter; the % refers to the signal ratio. Many of the other results were omitted from the sample, so actives are more common in it than they were.
assay: qHTS Assay for Lipid Storage Modulators in Drosophila S3 Cells; settings: BODIPY lipid droplet fluorescence, 18-24 h, cells fed with added oleic acid; cell number change: measured here: cell count max response; series mostly up to 46.1 µM; lipid storage change, negative = inhibition: at the top concentration;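 as to cell number change: cells counted by Cell Tracker Red CMTPX staining in the red channel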; as to lipid storage change, negative = inhibition: % is scaled to controls: 0 for no effect and ±100 for the full control effect
Procedure, shortened: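 Drosophila S3 cells loaded with oleic acid (400 uM, as added) and compounds at several concentrations; lipid droplets imaged by 488-nm laser-scanning cytometry, 500–530 nm intensity and object ratio to cell channel. Percent activity normalized to 20 uM Triacsin C.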
Potency is read from the fitted curve at half-maximal effect.

| SMILES | lipid storage change, negative = inhibition | cell number change | outcome | Potency |
| --- | --- | --- | --- | --- |
| Cc1cc(S(=O)(=O)NCc2cccnc2)ccc1-n1cnnn1 | – | 2.93% | inactive | – |
| O=C1CN(C(=O)CNC(=O)c2cccc(Cl)c2)c2ccccc2N1 | 0.224% (inactive) | 17% | – | – |
| CCN(CC)c1ccc(/C=C(\C#N)C(=O)c2ccc(Br)cc2)cc1 | – | – | – | 25.9 µM (active) |
| CS(=O)(=O)N(C(=O)NC(=O)NC12CC3CC(CC(C3)C1)C2)C1CCCCC1 | 2.98% (inactive) | 9.2% | – | – |
| Cc1ccc(C2CC(C(F)F)n3ncc(C(=O)Nc4c(C)nn(Cc5c(F)cccc5Cl)c4C)c3N2)cc1 (stereo not given) | 0.101% (inactive) | 11% | – | – |
| O=C(/C=C/c1ccco1)c1ccc(NC(=O)C23CC4CC(CC(C4)C2)C3)cc1 | – | -23.6% | – | 16.4 µM (active) |
| O=C(COC(=O)COc1ccccc1)NC1CCCC1 | – | -5.97% | inactive | – |
| O=C(O)CCc1nc(-c2cccs2)no1 | 1.61% (inactive) | -23% | – | – |
| Cc1cccc(/C=C/c2nc3ccccc3c(=O)[nH]2)c1 | -2.08% (inactive) | -2.24% | – | – |
| CC1CCN(c2cc(C#N)c(C#N)cc2[N+](=O)[O-])CC1 | – | 0.344% | – | 23.1 µM (active) |
| COc1ccccc1N(/N=C1\Sc2ccccc2C1=O)C(C)=O | – | 3.61% | – | 16.4 µM (active) |
| O=CN1CCN(C(=O)c2ccccc2Cl)CC1 | – | -3.9% | – | 16.4 µM (active) |
| CC12CCC(=O)N1C(C(=O)NNC(=O)c1ccc(Cl)cc1)CS2 (stereo not given) | -23.9% (inactive) | 25.5% | – | – |
| Cc1cccc(C(=O)N/N=C/c2ccncc2)c1 | 3.87% (inactive) | -0.828% | – | – |
| COc1cc(OC)c(OC)cc1CN1CCCC(C(=O)N2CCCCC2)C1 (stereo not given) | 0.198% (inactive) | -0.267% | – | – |
| N/C(Cc1ccc([N+](=O)[O-])cc1)=N\OC(=O)c1ccc(Br)o1 | 6.27% (inactive) | 10.2% | – | – |
| O=C(Nc1c2c(nn1-c1ccc(F)cc1)CS(=O)(=O)C2)c1ccc(S(=O)(=O)N2CCOCC2)cc1 | – | -2.12% | inactive | – |
| CC(=O)Nc1nc(=O)c2ccccc2s1 | 14.6% (inactive) | -8.23% | – | – |
| O=C(NCCN1CCOCC1)c1sc2cc(Cl)ccc2c1Cl | – | -3.15% | – | 4.61 µM (active) |
| COC(=O)c1c(SCC(=O)Nc2ccc(C)cc2)nc(=O)[nH]c1C | -0.206% (inactive) | 11% | – | – |
| C(=N\n1cnnc1)/c1ccc2c(c1)OCO2 | 3.76% [at 9.22 µM] (inactive) | 14.5% | – | – |
| O=C(c1ccc(=O)[nH]c1)N1CCN(S(=O)(=O)c2ccc3ccccc3c2)CC1 | – | -9.74% | inactive | – |

| SMILES | lipid storage change, negative = inhibition | cell number change | outcome | Potency |
| --- | --- | --- | --- | --- |
| CCOC(=O)C1CCN(CC(O)COCc2ccc3c(c2)OCO3)CC1 (stereo not given) | 6.44% (inactive) | – | – | – |
| CCc1ccc(NS(=O)(=O)c2ccc(OC)c3ncccc23)cc1 | 4.19% (inactive) | 5.2% | – | – |
| CC(C(=O)NC1CCCCC1)N1C(=O)C2C3C=CC(C3)C2C1=O (stereo not given) | – | -1.76% | – | 1.84 µM (active) |
| C=CCNC(=O)c1ccc(N(Cc2ccccc2)S(C)(=O)=O)cc1 | -16.3% (inactive) | -6.36% | – | – |
| CC12CN3CC(C)(CN(C1)C3c1ccccc1F)C2 (stereo not given) | 4.33% (inactive) | – | – | – |
| O=C(NCCCO)c1ccc2[nH]c3ccccc3c2c1 | – | -15.6% | inactive | – |
| COC(=O)C1(C)NC(c2ccc(O)cc2)C2C(=O)N(c3ccc(C)cc3)C(=O)C21 (stereo not given) | -17% (inactive) | -4.99% | – | – |
| C=CCNC(=S)NNC(=O)c1ccc(OCC)cc1 | -0.066% (inactive) | -9.79% | – | – |
| Cc1ccc(S(=O)(=O)CC(=O)Nc2nc(C(C)(C)C)cs2)cc1 | – | 18.4% | inactive | – |
| COc1ccc(OCc2nnc(SCC(=O)NC3CC3)n2C)cc1 | 16.1% (inactive) | 16.2% | – | – |
| Cc1cnc(C(=O)OCC(=O)c2ccc(F)c(F)c2)cn1 | – | 6.94% | inactive | – |
| CCOCCCNC(=O)C1CCCN1C(=O)Nc1ccccc1[N+](=O)[O-] (stereo not given) | -4.39% (inactive) | 3.63% | – | – |
| CCN(CC)c1ccc(NC(=S)NC(=O)C2CCC2)cc1 | – | -16.8% | – | 4.11 µM (active) |
| CC(C)N(C(=O)Cn1c(-c2ccccc2Cl)nc2ccccc21)c1ccccc1 | -6.38% (inactive) | -7.06% | – | – |
| OC(COc1ccccc1)CN1CCOCC1 (stereo not given) | 0.356% (inactive) | 9.9% | – | – |
| CC1CCN(CCCNC(=O)C2CCN(S(=O)(=O)N3CCC4(CC3)OCCO4)CC2)CC1 | – | 1.22% | inactive | – |
| Cc1ccc(S(=O)(=O)N(C)C)cc1NC(=O)COC(=O)c1sc2cc(Cl)ccc2c1Cl | – | -27.1% | – | 1.46 µM (active) |
| COCCCn1c(=O)c2sccc2n2c(CCCC(=O)NCC3CCCO3)nnc12 (stereo not given) | – | 11.8% | – | 18.4 µM (active) |
| CCOc1ccc(OCC)c(S(=O)(=O)NCc2ccccn2)c1 | – | -15.9% | inactive | – |
| CC1(C)CC(=O)C=C(NCCc2ccccc2)C1 | 22.1% (inactive) | 5.18% | – | – |
| CS(=O)(=O)c1ccc(C(=O)NC2CCCCC2)cc1 | 19.9% (inactive) | 6.12% | – | – |
| Cc1cc(SCC(=O)Nc2cccc(S(N)(=O)=O)c2)c(C)cc1Br | – | 15.2% | inactive | – |
